Measured values from PubChem BioAssay AID449739 (Vanderbilt High Throughput Screening Facility, 2010).
About 4,200 (4.2%) of roughly 100,000 compounds were called active. Many of the other results were omitted from the sample, so actives are more common in it than they were. A number with no mark means an inactive call.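 Rule for the calls: active = single-dose well whose peak fluorescence ratio is a statistical outlier from its plate by either plate-standardised score or position-corrected B-score; inactive = the rest.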

biological target: Voltage-dependent T-type calcium channel subunit alpha-1H (Homo sapiens) (UniProt O95180); assay: Cav3.2 calcium influx blockers – cell-based, Fluo-4 calcium fluorescence, FDSS, MLSMR library, primary screen (AID 449739); conditions: Cav3.2-expressing cells, at 10 µM, active compounds read low
Sequence (O95180 whole entry, looked up): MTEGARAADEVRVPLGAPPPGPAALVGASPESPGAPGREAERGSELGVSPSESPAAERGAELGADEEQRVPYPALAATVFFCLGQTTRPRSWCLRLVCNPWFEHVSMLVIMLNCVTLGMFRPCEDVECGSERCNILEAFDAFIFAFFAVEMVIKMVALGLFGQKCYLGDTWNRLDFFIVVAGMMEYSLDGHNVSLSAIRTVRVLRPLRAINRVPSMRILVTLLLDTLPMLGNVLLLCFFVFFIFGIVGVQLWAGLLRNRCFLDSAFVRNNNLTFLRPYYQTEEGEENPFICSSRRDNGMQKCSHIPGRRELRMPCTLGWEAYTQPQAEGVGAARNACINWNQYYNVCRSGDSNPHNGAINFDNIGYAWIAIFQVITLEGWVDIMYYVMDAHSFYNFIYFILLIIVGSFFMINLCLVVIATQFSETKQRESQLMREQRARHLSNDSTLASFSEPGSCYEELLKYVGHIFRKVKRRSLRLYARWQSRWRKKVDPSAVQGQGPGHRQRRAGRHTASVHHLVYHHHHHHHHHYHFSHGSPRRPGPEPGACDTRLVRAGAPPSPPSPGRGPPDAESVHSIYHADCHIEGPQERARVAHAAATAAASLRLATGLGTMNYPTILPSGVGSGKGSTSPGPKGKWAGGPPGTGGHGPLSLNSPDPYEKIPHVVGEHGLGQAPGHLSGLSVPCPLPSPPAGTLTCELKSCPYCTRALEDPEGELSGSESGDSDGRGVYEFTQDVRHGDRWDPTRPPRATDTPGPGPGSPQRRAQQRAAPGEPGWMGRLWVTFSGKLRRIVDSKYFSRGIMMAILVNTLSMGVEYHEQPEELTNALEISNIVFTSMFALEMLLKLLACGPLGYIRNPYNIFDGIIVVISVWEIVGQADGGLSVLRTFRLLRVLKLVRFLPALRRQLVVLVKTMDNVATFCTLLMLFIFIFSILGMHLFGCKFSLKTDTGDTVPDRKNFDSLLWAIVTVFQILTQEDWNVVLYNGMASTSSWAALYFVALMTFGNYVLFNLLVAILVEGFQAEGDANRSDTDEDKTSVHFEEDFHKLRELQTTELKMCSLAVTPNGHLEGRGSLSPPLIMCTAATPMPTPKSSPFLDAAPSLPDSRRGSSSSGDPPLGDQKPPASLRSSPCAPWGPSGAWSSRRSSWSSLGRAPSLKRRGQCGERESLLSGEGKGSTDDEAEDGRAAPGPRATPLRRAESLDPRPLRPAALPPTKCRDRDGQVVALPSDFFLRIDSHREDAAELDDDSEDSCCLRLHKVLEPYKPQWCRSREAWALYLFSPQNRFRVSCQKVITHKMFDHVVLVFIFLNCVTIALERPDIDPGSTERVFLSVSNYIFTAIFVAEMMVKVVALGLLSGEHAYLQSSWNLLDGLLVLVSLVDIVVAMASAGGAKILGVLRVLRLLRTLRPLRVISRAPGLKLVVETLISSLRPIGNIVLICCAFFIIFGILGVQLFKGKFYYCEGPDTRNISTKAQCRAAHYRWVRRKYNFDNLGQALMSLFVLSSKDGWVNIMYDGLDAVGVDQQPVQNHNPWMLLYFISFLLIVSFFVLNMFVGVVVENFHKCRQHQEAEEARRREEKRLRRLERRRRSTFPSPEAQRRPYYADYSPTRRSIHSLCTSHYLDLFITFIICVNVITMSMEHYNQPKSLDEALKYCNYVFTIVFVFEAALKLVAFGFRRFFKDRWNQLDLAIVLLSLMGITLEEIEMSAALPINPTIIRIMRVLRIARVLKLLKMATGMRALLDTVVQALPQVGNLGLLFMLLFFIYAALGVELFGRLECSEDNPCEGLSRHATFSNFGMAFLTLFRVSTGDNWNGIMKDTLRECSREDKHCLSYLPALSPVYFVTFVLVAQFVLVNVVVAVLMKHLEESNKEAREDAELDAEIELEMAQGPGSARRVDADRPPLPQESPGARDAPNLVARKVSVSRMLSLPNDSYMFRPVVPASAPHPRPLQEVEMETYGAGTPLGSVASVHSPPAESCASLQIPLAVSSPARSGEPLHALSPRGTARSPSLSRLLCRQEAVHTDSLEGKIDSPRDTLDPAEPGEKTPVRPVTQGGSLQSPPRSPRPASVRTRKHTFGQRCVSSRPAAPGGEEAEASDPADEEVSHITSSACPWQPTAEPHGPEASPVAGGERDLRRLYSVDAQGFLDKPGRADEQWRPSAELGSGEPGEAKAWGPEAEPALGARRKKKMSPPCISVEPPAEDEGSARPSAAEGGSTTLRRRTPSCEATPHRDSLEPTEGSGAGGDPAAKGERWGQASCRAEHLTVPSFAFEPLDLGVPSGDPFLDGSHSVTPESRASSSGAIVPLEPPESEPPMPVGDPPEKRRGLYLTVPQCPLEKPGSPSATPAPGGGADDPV

Row | Compound | B-score
1 | COc1ccccc1CSc1nc2ccccc2[nH]1 | -0.942
2 | COc1ccc(-c2nc(CS(=O)CC(=O)N3CCc4ccccc4C3)c(C)o2)cc1 (stereo not given) | 0.115
3 | COc1ccc(SCc2noc(C(=O)NCC3CCCO3)c2C(=O)O)cc1 (stereo not given) | 1.72
4 | CCOC(=O)c1c(NC(=O)C(C)Sc2c[nH]c3ccccc23)sc2c1CCC2 (stereo not given) | -0.96
5 | C#CCOCCOCCOCCNc1nc(N2CCN(C(=O)C([C@@H](C)CC)n3cc(C(N)COC(=O)C(F)(F)F)nn3)CC2)nc(N2CCN(C(=O)[C@H](Cc3ccc(O)cc3)n3cc(C(N)[C@H](C)CC)nn3)CC2)n1 (stereo not given in full) | 0.00651
6 | Cn1c2ccccc2c2c(C(=O)N3CCN(c4ccc(F)cc4)CC3)cn(C3CCCC3)c(=O)c21 | -5.04 (active)
7 | N#Cc1cc([N+](=O)[O-])ccc1Oc1cccc(/C=N/NC(=O)c2ccc(Cl)cc2)c1 | -0.086
8 | CNC(=O)c1[nH]cnc1C(=O)N[C@@H](CC(C)C)C(=O)OC(C)(C)C | 0.371
9 | CCC(C)NC(=O)c1c(N)n(/N=C/c2cccs2)c2nc3ccccc3nc12 (stereo not given) | -0.663
10 | Cc1cccc(NC(=O)C2CC(=O)OC23CCCC3)c1 (stereo not given) | 2.01
11 | O=C(c1cccc(F)c1)N1CCN(c2ccc([N+](=O)[O-])c(N3CCCCC3)c2)CC1 | -2.45
12 | Cc1[nH]c2ccccc2c1C(=O)COC(=O)C(C)C | 0.085
13 | Cc1ccc(C)c(N(CC(=O)NCc2ccco2)C(=O)CCC(=O)Nc2ccccn2)c1 | -2.66
14 | CC(C)=CCC/C(C)=C/C(=O)O | 0.444
15 | Cc1cc2nnc(SCC(=O)N3CCN(c4ccccc4)CC3)n2c(N)n1 | 0.355
16 | CCO[C@@H]1OC(C(=O)NCc2nc3ccccc3[nH]2)=C[C@H](C2CCCCC2)[C@H]1CCCO | -0.192
17 | C=CCNc1nc(N)c(C(=C(C#N)C#N)c2ccccc2)s1 | -0.0432
18 | COc1ccc(C(=O)Nc2ccc(S(=O)(=O)NC(C)C)cc2)cc1 | 1.46
19 | COC(=O)c1ccc(C2C(Oc3ccccc3C)C(=O)N2CCc2ccc(OC)c(OC)c2)cc1 (stereo not given) | -2.96
20 | COc1ccc2nc(SCC(=O)Nc3c(C)cc(C)cc3C)[nH]c2c1 | -0.844
21 | COc1ccc(-c2[nH]nc(-c3ccccc3)c2-c2nc3ccccc3[nH]2)cc1 | -6.24 (active)
22 | Clc1ccc(-c2nnc(-c3ccccc3)nc2N2CCSCC2)cc1 | -2.83
23 | Cc1cccc(OCc2nnc(SCn3nnc4ccccc4c3=O)o2)c1 | -6.05 (active)

Row | Compound | B-score
24 | O=C1N=C(N2CCCC2)S/C1=C\c1cccc(Br)c1 | 0.36
25 | O=C(Nc1cccc2ncccc12)C(Cl)(Cl)Cl | 1.36
26 | COC(=O)c1ccc(Sc2ccc(F)cc2)c(N)c1 | -2.9
27 | COc1ccccc1NC(=S)NC(=O)C(C)C | 0.35
28 | CC(Sc1nc2c([nH]c3ccccc32)c(=O)n1C)c1ccccc1 (stereo not given) | 0.215
29 | COCc1cc(C)nc2sc(C(=O)NC3CCCCC3)c(N)c12 | -0.0172
30 | NC(=O)CC(NC(=O)Cc1cccc2ccccc12)c1ccc(NCc2cc(F)ccc2F)c([N+](=O)[O-])c1 (stereo not given) | -0.287
31 | N/C(=N\OC(=O)Nc1ccc(Cl)c(Cl)c1)c1ncc(C(F)(F)F)cc1Cl | -0.00792
32 | CCCCN1C(=S)NC[C@@H]1C(C)CC (stereo not given in full) | -0.603
33 | CCC(=O)NC(=Nc1nc2ccccc2s1)NC(=O)CC | -0.485
34 | COC(=O)CN(C(=S)Nc1ccc(Cl)cc1)C1CC(=O)N(c2ccc(OC)cc2)C1=O (stereo not given) | -0.0552
35 | CCCc1[nH]nc2c1C(c1ccc(Br)s1)C(C#N)=C(N)O2 (stereo not given) | 0.903
36 | N#Cc1c(C(F)(F)F)cc(-c2ccccc2)nc1SCC(=O)N1CCOCC1 | 1.07
37 | COc1c(O)cc2oc(-c3ccc(O)c(O)c3)cc(=O)c2c1O | 1.78
38 | O=C(N/N=C\c1cccc(Br)c1)c1ccccc1-n1cccc1 | -6.5 (active)
39 | COc1cccc(N(CC(=O)Nc2cccc(N(C)S(C)(=O)=O)c2)S(C)(=O)=O)c1 | -1.19
40 | CCCCCCCCOC1OC(CO)C(O)C(O)C1NC(C)=O (stereo not given) | 0.195
41 | CC(=O)c1sc(NC(=O)c2cccc3ccccc23)nc1C | -0.12
42 | COc1ccc(OC)c(C(=O)c2ccc(C(=O)O)cc2)c1 | -3.15
43 | COc1ccc(NC(=O)Cn2c(-c3ccc(OC)cc3)cn(-c3ccc(C)cc3)c2=O)cc1 | -4.33 (active)
44 | Cc1ccc(Cn2c(C)nc3c(c2=O)c2nc4ccccc4nc2n3Cc2ccco2)cc1 | -6.69 (active)
45 | NC(=O)CC[C@@H]1NC(=O)[C@H](CO)NC(=O)c2cc([N+](=O)[O-])cc(I)c2NCC[C@@H](C(N)=O)NC1=O | 0.984
46 | O=C(NCc1ccccc1)c1onc(CSc2ccncc2)c1C(=O)NCc1ccccc1 | -0.591

Row | Compound | B-score
47 | O=C(Cc1ccc(S(=O)(=O)N2CCOCC2)s1)NCCC(c1ccccc1)c1ccccc1 | -6.74 (active)
48 | O=C(NC1CC1)C1=C[C@H](c2coc3ccccc3c2=O)C[C@H](OCCCCO)O1 | 0.0579
49 | C/C=C(\C)C(=O)NCCN1C2=NC[C@H](Cc3ccc(O)cc3)N2C[C@@H]1Cc1ccc(OC)cc1 | -0.0234
50 | C#CCOCCOCCOCCNc1nc(N2CCN(C(=O)[C@H](C(C)C)n3cc(CCO)nn3)CC2)nc(N2CCN(C(=O)[C@H](C(C)C)n3cc(CCO)nn3)CC2)n1 | 0.0404
51 | O=[N+]([O-])c1ccc(NCCCN2CCOCC2)c(Cl)c1 | 0.715
52 | c1ccc(Nc2n[nH]nc2-c2ccccc2)cc1 | -7.14 (active)
53 | Cc1[nH]n(-c2cccc(Cl)c2)c(=O)c1-c1ccc(Cl)cc1 | -7.48 (active)
54 | Cc1cccc(OCCCC(=O)Nc2ccc(S(=O)(=O)N3CCCC3)cc2)c1 | -4.11
55 | COc1cccc(C(=O)NNC(=O)c2ccccc2Br)c1 | 0.232
56 | CCn1c(SCC(=O)Nc2nc3ccc(OC)cc3s2)nnc1-c1ccoc1C | -3.69
57 | CC(C)CC(=O)N/C(N)=N/c1nc2ccccc2s1 | -4.05 (active)
58 | O=[N+]([O-])c1ccccc1NCc1ccc(Cl)cc1 | -0.134
59 | O=Cc1c(N2CCN(c3cccc(Cl)c3)CC2)nc2ccccn2c1=O | -1.81
60 | O=C(O)c1cnn2c(C(F)(F)F)cc(-c3ccccc3)nc12 | 1.18
61 | O=C(/C=C/c1cccs1)c1cc(Cl)ccc1OC(=O)N1CCOCC1 | -1.17
62 | CCN(CC)S(=O)(=O)c1cccc(C(=O)Nc2ccccc2)c1 | 0.194
63 | Cc1nc(C(=O)Nc2ccc(Cl)cc2)sc1C1(C)CC(c2ccccc2)=NO1 (stereo not given) | 0.201
64 | C=CCn1c(SCc2cc(C(=O)OC)c(C)o2)nnc1-c1ccncc1 | 0.333
65 | O=C(NCc1ccco1)c1ccc(Cn2c(=O)c3sccc3n(Cc3ccc(F)cc3)c2=O)cc1 | -3.42 (active)
66 | COC(=O)c1ccc(NC(=O)CN(c2ccc(C)cc2)S(=O)(=O)c2c(C)n[nH]c2C)cc1 | -2.02
67 | C#CCN(N(C)c1ncc(C(F)(F)F)cc1Cl)S(=O)(=O)c1ccc2ccccc2c1 | -1.26
68 | CCOc1ccc(N(CC(=O)OC)S(=O)(=O)c2c(C)noc2C)cc1 | -5.9 (active)
69 | Clc1ccc(Cn2ncc3c(NCc4cccnc4)ncnc32)cc1 | -4.69 (active)

Row | Compound | B-score
70 | O=C(O)CC(c1ccccc1)n1cnnn1 (stereo not given) | 0.533
71 | Cc1nc(C(=O)NCc2ccccc2)sc1C1(C)CC(c2cccnc2)=NO1 (stereo not given) | 0.0411
72 | COc1cccc(-c2cc(C(=O)N/N=C/c3ccc(OC)c(COC(C)=O)c3)c3ccccc3n2)c1 | -0.321
73 | Cc1ccccc1NC(=O)C(C)c1ccc(-c2ccccc2)c(F)c1 (stereo not given) | -0.689
74 | O=C(CC1NCCNC1=O)Nc1ccc(Oc2ccccc2)cc1 (stereo not given) | -5.21 (active)
75 | CCOC(=O)c1cccc(NC(=O)c2ccc(F)cc2F)c1 | 0.631
76 | COC(=O)c1cc(OC)ccc1-c1ccc(OC)cc1 | 0.191
77 | O=C(NCc1ccccc1)C1=C[C@@H](c2ccccc2)C[C@@H](OCCCCO)O1 | 0.00916
78 | O=C(NCN1CCN(CCO)CC1)c1cnccn1 | 0.423
79 | CCOc1cc(-c2noc(CCC(=O)N3CCOCC3)n2)ccc1OC | 0.164
80 | CC(C)CC(CO)N1CCN(C(=O)c2ccc(Cl)cc2Cl)CCC1=O (stereo not given) | 0.363
81 | CC(N=Cc1nc(-c2ccccc2)oc1O)c1ccccc1 (stereo not given) | -4.84 (active)
82 | CCCC(=O)NC(C)C(c1cccs1)N1CCN(c2ccccc2)CC1 (stereo not given) | -0.0337
83 | O=C(c1ccccc1)N1CCN(C(=O)N2CCCCC2)CC1 | 1.15
84 | CCCCOc1ccc(C(=O)NCc2ccco2)cc1 | -0.276
85 | O=C1N=C2SCCN2/C1=C\c1c(Cl)cccc1Cl | -7.62 (active)
86 | Cc1cccc(N2C(=O)C3C(c4ccccc4)OC4(C(=O)c5ccccc5C4=O)C3C2=O)c1 (stereo not given) | -0.244
87 | CCOC(=O)C(C)Sc1nc2ccccc2c(=O)n1CC1CCCCC1 (stereo not given) | -2.88
88 | CCN(CC)S(=O)(=O)c1ccc(NC(=O)CN(c2cccc(F)c2)S(C)(=O)=O)cc1 | -6.56 (active)
89 | O=C(CN1CCCCCC1)N1c2ccccc2Sc2ccc(C(F)(F)F)cc21 | -4.47 (active)
90 | CCc1ccc2ncc(C(=O)c3ccccc3)c(N3CCOCC3)c2c1 | -0.907
